High-throughput results from PubChem.
ST2 inh – inhibitors of human ST2 (IL1RL1) binding to IL-33, primary screen, biochemical, AlphaLISA; Interleukin-1 receptor-like 1 (Homo sapiens), Q01638; AID 1259354, 2018; 78,000 tested, 2.3% active; inhibition, % for hits at 17 µM; AlphaLISA ST2-Fc/biotin-IL-33 interaction, 1 h; in the data active means inhibition above about 30%
Target sequence (Q01638 whole entry, looked up): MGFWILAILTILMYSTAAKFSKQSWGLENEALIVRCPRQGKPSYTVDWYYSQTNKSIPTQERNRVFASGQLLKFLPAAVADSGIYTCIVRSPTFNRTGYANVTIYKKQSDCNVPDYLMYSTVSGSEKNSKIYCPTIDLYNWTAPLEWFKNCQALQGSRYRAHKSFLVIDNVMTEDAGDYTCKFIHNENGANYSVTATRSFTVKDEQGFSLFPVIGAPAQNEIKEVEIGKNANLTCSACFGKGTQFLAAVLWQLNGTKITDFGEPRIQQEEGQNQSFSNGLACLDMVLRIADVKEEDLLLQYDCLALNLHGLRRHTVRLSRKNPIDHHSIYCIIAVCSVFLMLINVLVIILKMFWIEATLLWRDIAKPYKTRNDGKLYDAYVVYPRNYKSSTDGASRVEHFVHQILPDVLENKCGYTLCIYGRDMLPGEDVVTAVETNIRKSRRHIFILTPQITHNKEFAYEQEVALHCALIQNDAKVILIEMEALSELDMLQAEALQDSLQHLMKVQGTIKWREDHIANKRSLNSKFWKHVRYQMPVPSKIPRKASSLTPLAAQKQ
Each line names hits and unclear results; the compound was inactive in the other large screens; ! = not confirmed by another sample. Shown is part of a subset that was picked to be rich in hits.

CCCn1cnc2cc(NCc3ccncc3)ccc21	none
Cc1ccc2c(CC(=O)N3CC(=O)N(CC(C)C)CC(OCc4ccccn4)C3)cc(=O)oc2c1 (stereo not given)	none
CCOc1ccc(-c2csc(/C(C#N)=C/c3ccc(OC)cc3)n2)cc1	ST2 inh 54%
CN(C)CCN1C(=O)C(=O)C(=C(O)c2ccc(S(=O)(=O)N(C)C)cc2)C1c1cccnc1 (stereo not given)	none
Fc1ccc(C(Nc2ccccn2)c2c[nH]c3ccccc23)cc1 (stereo not given)	none
O=C(Nc1ccc(I)cc1)c1ccccc1	none
Cc1nc2ccccc2c(=O)[nH]1	none
O=C1NC(=O)C(c2ccccc2[N+](=O)[O-])=C1Nc1ccc(O)c(Cl)c1	none
CC(C)Cn1cnc2c(N)nc3ccccc3c21	ST2 inh 41%
CCN1CCN(Cc2cc(C(=O)N3CCN(C4CCCC4)CC3)no2)CC1	none
CCCNC(=O)Cn1c(=O)n(CC2CCC(C(=O)NC)CC2)c(=O)c2sccc21 (stereo not given)	none
Cc1ccc([N+](=O)[O-])cc1N1C(=O)/C(=C\c2ccccc2)N=C1c1ccccc1	ST2 inh 40%
COc1ccc(OC)c(S(=O)(=O)NC2CCCCC2C)c1 (stereo not given)	none
CCOc1ccc(NC2=NS(=O)(=O)c3ccccc32)cc1	none
Cc1ccc(Nc2nc(-c3ccc(F)cc3)cs2)cc1C	none
COc1ccc(CN[C@H]2[C@H](O)[C@@H](N(C)CCN(C)C)[C@@H]3OC[C@H]2O3)cc1	none
COc1ccc(I)cc1S(=O)(=O)NCc1ccccn1	none
O=C(O)CCCN=C1NS(=O)(=O)c2ccccc21	none
COc1nc(Nc2ccc3c(c2)OCO3)nc(OC)n1	none
COc1ccccc1N1CCN(c2ccc([N+](=O)[O-])c3cccnc23)CC1	ST2 inh 31%
COc1ccc2nc3oc(C(=O)Nc4cc(OC)c(OC)c(OC)c4)cc3cc2c1	none
CCOc1ccc(CN2CCC(N3CCCCC3)CC2)cc1	none
Cc1noc([C@@H]2C[C@H](NC(=O)c3ccc(F)cc3)CN2C)n1	ST2 inh 40%
COc1ccc(NC2=CC(=NS(=O)(=O)c3cc(C)ccc3C)c3ccccc3C2=O)cc1	ST2 inh 95.0%
CCCn1cnc2c(cnn2-c2ccc(F)cc2)c1=O	none
O=C(O)c1ccc(S(=O)(=O)c2ccc3c(c2)C(=O)N(c2ccccc2O)C3=O)cc1	none
O=C(NC(Cc1c[nH]c2ccccc12)C(=O)O)c1ccccc1 (stereo not given)	none
Cc1[nH]n(-c2ccccc2)c(=O)c1C=Nc1cccc(N)c1	none
O=C(c1ccc(Cl)cc1)N1CCCc2ccccc21	none
COc1cc(C2Oc3ccccc3C=C2[N+](=O)[O-])ccc1OCc1ccccc1 (stereo not given)	ST2 inh 46.0%
COc1ccc(C2(C(=O)Nc3ccc(C)cc3)CCOCC2)cc1OC	none
O=C(Nc1n[nH]c(Cc2ccccc2)n1)N1CCc2ccccc2C1	none
CCC(C)NC(=O)C1CCC(CNS(=O)(=O)c2cccc3nsnc23)CC1 (stereo not given)	none
Cc1ccccc1N=Cc1cc([N+](=O)[O-])ccc1O	none
Cc1ccc(C2Nc3ccccc3NC3=C2C(=O)CCC3)o1 (stereo not given)	ST2 inh 32%
N#Cc1c(NC(=O)CO/N=C\c2cccs2)sc2c1CCCC2	none
COc1cc(C)c2c(c1C)C[C@H]([C@H](C)C(=O)NC(C)(C)C)CC2	none
CN1CCN(C2=NC(=O)/C(=C/c3cccs3)S2)CC1	none
O=C(Nc1ccc(F)cc1)c1cc(=O)c2ccccc2o1	none
CCOc1ccc(NC(=O)C(C)Sc2nnc(C(c3ccccc3)c3ccccc3)n2C)cc1 (stereo not given)	none
CCn1cnc2cc(NCc3cccs3)ccc21	none
O=C1C(Br)=C(Br)C(=O)c2ccccc21	none
O=C(Nc1ccccc1O)c1cc(S(=O)(=O)N2CCCCC2)ccc1Br	none
COc1ccc(N2CCN(c3ccc([N+](=O)[O-])c4cccnc34)CC2)c([N+](=O)[O-])c1	ST2 inh 55%
CC(C)CC(=O)NC1CC(=O)N(c2ccc(F)cc2)C1 (stereo not given)	none
O=C(c1ccc2c(c1)C1C=CCC1C(c1ccc(Cl)cc1)N2)N1CCOCC1 (stereo not given)	ST2 inh 63%
O=C(CCS(=O)(=O)c1ccc(Br)s1)Nc1ccc(Cl)cc1	none
Cn1c(SCC(=O)Nc2cc(=O)n(C)c(=O)n2C)nnc1C12CC3CC(CC(C3)C1)C2	none
Nc1nc2ccc(NC(=O)c3ccccc3)cc2s1	none
COC(=O)c1c(C)oc2cc(Br)c(OC(=O)c3ccco3)cc12	none
CCc1ccc(NS(=O)(=O)c2ccc(OC)c(OC)c2)cc1	none
COc1cccc(OCC(O)CN2C(C)CCCC2C)c1 (stereo not given)	none
Cc1ccc(NCN2C(=O)S/C(=C/c3ccccc3)C2=O)cc1Cl	none
CCOc1ccc(NC(=O)C(c2ccccc2)c2ccccc2)cc1	none
COc1ccc(NC(=O)N2Cc3[nH]cnc3C[C@H]2c2nc(-c3ccc(F)c(Cl)c3)no2)cc1	none
CC1CC(C)CN(c2ncnc(N)c2[N+](=O)[O-])C1 (stereo not given)	none
Cc1ccc(C2Nc3c(ccc(C(=O)O)c3C)C3C=CCC32)cc1 (stereo not given)	none
O=C(CSc1nc2ccccc2o1)c1ccccc1	none
CC(O)CNc1ccc(C(F)(F)F)cc1[N+](=O)[O-] (stereo not given)	none
CC1CCc2c(sc(NC(=O)COc3ccc(C(C)C)cc3)c2C(N)=O)C1 (stereo not given)	none
O=S(=O)(c1cccc2nsnc12)N1CCC(n2c(Cc3ccccc3)nc3cccnc32)CC1	ST2 inh 97%
CCOc1ccc(NC(=O)c2c(-c3ccccc3)noc2C)c([N+](=O)[O-])c1	ST2 inh 38.0%
Cc1ccc(C)c(-c2csc(Nc3ccc(F)cc3)n2)c1	none
COC(=O)c1c(NC(=O)COc2ccc(F)cc2F)sc(C)c1C	none
COc1cccc(N(CC(=O)N2CCOCC2)S(C)(=O)=O)c1	none
N#Cc1nc(COc2ccccc2)oc1NCc1ccc(F)cc1	ST2 inh 34%
N#Cc1c(N=CN2CCCCC2)sc2c1CCCCC2	ST2 inh 35%
COc1ccc(CN2CCCN(CC(=O)Nc3cccc(SC)c3)S2(=O)=O)cc1	none
Cn1c(=O)c2c(nc3n(CCCO)c(-c4ccc(F)cc4)cn23)n(C)c1=O	none
Oc1c(C=NCCc2ccccc2)[nH]c2ccc(Br)c(Cl)c12	ST2 inh 32.0%
CNCC1OCCc2ccccc21 (stereo not given)	none
CC(=O)Nc1ccc(S(=O)(=O)N2CCN(c3cc(-c4ccccc4C)ncn3)CC2)cc1	none
N#C/C(=C\c1cccc(F)c1)c1nc(-c2cc3ccccc3oc2=O)cs1	none
CCC(c1ccccc1)c1nc(-c2cccc([N+](=O)[O-])c2)no1 (stereo not given)	ST2 inh 30.0%
CCOC(=O)C1=C(N)OC2=C(C(=O)CC(c3ccccc3)C2)C1c1ccccc1Cl (stereo not given)	none
O=C(Nc1ccc(F)cc1)c1ccc(NC(=O)C2CCCO2)cc1 (stereo not given)	none
COc1ccccc1Cn1c(CNS(=O)(=O)c2cccc(Cl)c2)nc2cccnc21	none
CN(CC(=O)NCc1ccco1)S(=O)(=O)c1ccc2c(c1)CCC(=O)N2	none
CC(C)(C)NC(=O)CN1C(=O)C2CCCCN2c2ccc(S(=O)(=O)N3CCCCC3)cc21 (stereo not given)	none
COc1ccc(C2CC(=O)C3=C(C2)Nc2ccccc2NC3c2ccc(C)o2)cc1 (stereo not given)	none
Cc1cc(C)c2c(N)c(C(=O)Nc3ccc(Cl)c(Cl)c3)sc2n1	none
Oc1c(C=NCc2ccc(Cl)cc2Cl)[nH]c2ccc(Br)c(Cl)c12	none
Cc1ccc(/C=c2\sc3nnc(-c4ccccc4Cl)n3c2=O)o1	ST2 inh 37%
CN(C)c1ccc(C(=O)N[C@H]2C[C@@H](c3nc(-c4ccccn4)no3)N(C)C2)cc1	none
Cc1ccnc(Nc2nc(-c3ccc(O)c(O)c3)cs2)c1	ST2 inh 44%
CCc1nnc(NC(=O)CSc2ncn[nH]2)s1	none
CC(=O)Nc1sc2c(c1C#N)CCC2	none
CC1(C)CC(NC(=O)CC(c2ccccc2)c2ccccc2)CC(C)(C)N1	none
O[C@@H]1C[C@@H](c2nc(Cc3ccccc3)no2)N(Cc2cccs2)C1	none
